Screening results as filed in PubChem.
The full list was thinned out, with hits kept by preference.
ROC1-CUL1 inh – blocks human RBX1-Cullin-1 di-ubiquitin formation; actives 0.6% (n = 140,000); inhibition, % at 10 µM; P62877+Q13616; in vitro K48 di-Ub FRET, acceptor:donor ratio, 45 min; in the data active = inhibition above about 25%
Of the large screens only hits and unclear results are named; the others gave an inactive call.

O=C(Oc1ccc(C(=S)N2CCOCC2)cc1)c1ccc(Cl)cc1Cl	none
CCOC(=O)C(Cc1ccc(OC)c(OC)c1)C(Cc1ccc(OC)c(OC)c1)C(=O)OCC (configuration not stated)	none
COC(=O)c1cc(NS(=O)(=O)c2ccccc2)ccc1O	none
COc1ccc(CC(=O)Nc2cccc(/C(C)=N\NC(=O)c3ccc(Cl)s3)c2)cc1	none
CC(/C=C1\SC(=S)N(c2ccc(C(=O)O)cc2)C1=O)=C\c1ccccc1	ROC1-CUL1 inh 106
COc1cc(/C=C2/C(=O)N(c3ccc(Cl)c(Cl)c3)N=C2C)cc(OC)c1OC	none
CC(=O)Nc1ccc(-n2cccc2)cc1	none
O=C(Cc1ccccc1Cl)N1CCN(c2ncccn2)CC1	none
Cc1ccc(C(=O)C2C(=O)C(=O)N(c3ncccn3)C2c2ccc(Br)cc2)o1 (configuration not stated)	none
O=C(O)c1cc(=O)sc2[nH]c3ccccc3c12	none
N=C1/C(=C/c2cccc(OC(=O)c3cccs3)c2)C(=O)N=C2SC(c3cccs3)=NN12	ROC1-CUL1 inh 95
N#Cc1ccc(Oc2ncnc3sc4c(c23)CCCC4)cc1	none
CCCCCCCCCCCCCCCCCCOc1ccc(/C=C/C(=O)O)cc1I	none
OCCN1c2ccccc2CCc2ccccc21	none
Cc1ccc(-c2[nH]nc3c2C(c2ccc(Cl)cc2)C(C#N)C(=N)O3)cc1 (configuration not stated)	none
Cc1sc2nc(-c3ccc(-c4ccc(Cl)c(C(=O)O)c4)o3)[nH]c(=O)c2c1C	ROC1-CUL1 inh 47
COc1ccc(C2Nc3ccccc3C(=O)N2O)cc1CSc1nc(C(F)F)cc(C)c1C#N (configuration not stated)	none
C=CCN1C(=O)/C(=C/c2cc(Br)cc(OC)c2OC)C(=O)NC1=S	none
CCC1CN(CC(=O)NCc2scnc2-c2ccccc2)Cc2cc(OC)ccc2O1 (configuration not stated)	none
CC1=C(C#N)C(=O)N(CCO)C(=O)C1N=Nc1ccc(I)cc1 (configuration not stated)	none
Cc1cccc(N2NC(=O)/C(=C/c3ccccc3)C2=O)c1	none
CC(C)C(=O)N1CCN(c2ccccc2NC(=O)COc2ccc(Cl)cc2)CC1	none
O=C1NN(c2ccc(Cl)c(Cl)c2)C(=O)/C1=C\c1ccc(-c2ccc(Br)cc2C(=O)O)o1	ROC1-CUL1 inh 71
C[C@H](CCC(=O)O)[C@H]1CCC2C3CC[C@@H]4C[C@H](OC=O)CC[C@]4(C)C3CC[C@@]21C (some centres not stated)	none
CCN=C1CC=CC=C(C(=O)/C=C/c2ccc(CC)cc2)C1=O	none
Cc1ccc(N2C(=O)CSC23C(=O)Nc2ccc(C)cc23)cc1 (configuration not stated)	ROC1-CUL1 inh 94.3
COc1ccc(C=C2C(=O)NC(=S)NC2=O)cc1OCc1ccc(Br)cc1	none
O=C1NN(c2ccc(Cl)c(Cl)c2)C(=O)/C1=C\c1c2ccccc2cc2ccccc12	none
Cc1ccccc1N=C/C=C1\N(C)c2ccccc2C1(C)C	none
CCOC(=O)N1C2C=C(C)C(ON2C(=O)c2ccccc2)C2C(C)C(=O)N21 (configuration not stated)	none
CC1CN(C(=O)/C=C/c2ccc(F)cc2)C(C)CN1C(=O)/C=C/c1ccc(F)cc1 (configuration not stated)	none
Cc1ccc(N2NC(=O)/C(=C/c3cc(Cl)ccc3O)C2=O)cc1C	none
O=C1NC(N2CCOCC2)=N/C1=C\c1ccco1	none
Cc1ccc(C2=CSC3=NN=C(c4ccccc4)C(c4ccccc4)N23)cc1 (configuration not stated)	none
Cc1cc(C)n(Cc2nc(-c3c(C)ncc4c3CCN(CC3CC3)C4)no2)n1	ROC1-CUL1 inh 37
CCOC(=O)C1=C(C)N=c2s/c(=C\c3ccc(I)cc3)c(=O)n2C1c1ccc(OC)cc1 (configuration not stated)	none
CCN=C1CC=CC=C(c2ccc3ccccc3n2)C1=O	none
N#CC(CC1=Nc2ccccc2C1=O)C(N)=NC1CCCCC1 (configuration not stated)	ROC1-CUL1 inh 71
CCOc1ccc(NC(=O)CN2CCN(C3CCCCC3)C(=O)C2=O)cc1	ROC1-CUL1 inh 57.8
CC1(C)CC(=O)C(C(c2ccccc2OC(=O)c2ccccc2)C2C(=O)CC(C)(C)CC2=O)C(=O)C1	none
O=C1NN(c2ccc(I)cc2)C(=O)/C1=C\c1ccccc1	none
COc1cccc2c1OC1c3ccccc3OC2C1C (configuration not stated)	none
COc1cc(C(=O)n2cncn2)cc(OC)c1OC	none
Cc1cc(C(=O)O)ccc1-c1ccc(/C=C2/SC(=O)N(C(C)C)C2=O)o1	ROC1-CUL1 inh 64
Cc1occc1C(=O)NNC(=O)CCCC(=O)NNC(=O)c1ccoc1C	none
CCCC(C(=O)O)N1C(=O)/C(=C/C(C)=C/c2ccccc2)SC1=S (configuration not stated)	ROC1-CUL1 inh 29
CC(C)CCCC(C)C1CCC2[C@@H](C(=O)O)C([C@@]3(C)CCC=CC3=O)CC[C@]12C (some centres not stated)	ROC1-CUL1 inh 97
O=c1c(-c2ccccc2Cl)c(C(F)(F)F)oc2cc(OCc3ccc(Cl)c(Cl)c3)ccc12	none
COc1cc(/C=C2\C(=O)N(c3ccc(S(N)(=O)=O)cc3)N=C2C)cc(OC)c1OC	ROC1-CUL1 inh 32
COc1ccccc1N=c1oc2ccc(Cl)cc2cc1C(N)=O	none
COc1ccc(C(=O)Oc2cc(C)ccc2C(C)C)cc1	none
CCSc1nnc(NC(=O)C(C(F)(F)F)C(F)(F)F)s1	ROC1-CUL1 inh 32
CC12CCC(C(=O)Nc3cc(C(F)(F)F)ccc3Cl)(CC1=O)C2(C)C (configuration not stated)	none
COc1c(I)cc(I)cc1/C=C1/C(=O)NN(c2ccc(Br)cc2)C1=O	ROC1-CUL1 inh 44
Cc1ccc(/C=C/C(=O)n2cccn2)cc1	none
O=C(Oc1ccc(N2C(=O)CCC2=O)cc1)c1ccccc1	none
Cc1nc(C)c2cc3c(n[n+]2c1C)-c1cccc2cccc-3c12	none
CCc1ccc(S(=O)(=O)c2cnc(SCC(=O)Nc3ccc(OC)cc3OC)[nH]c2=O)cc1	none
COc1ccc(OC)c(NC(=O)CCC(=O)Nc2cc(OC)ccc2OC)c1	none
CN(C)c1ccc(-n2cccc2/C=C2\C(=O)NC(=S)N(c3ccc(Br)cc3)C2=O)cc1	none
COCC1CCN(C(=O)c2cn(C3CCCCC3)nn2)C1 (configuration not stated)	none
CCN(CC)CCN=C(N)C(C#N)CC1=Nc2ccccc2C1=O (configuration not stated)	none
O=C(/C=C/c1ccc2c(c1)OCO2)Sc1ccc(Cl)cc1	none
O=C1NN(c2ccc(I)cc2)C(=O)/C1=C\c1ccc(O)cc1O	none
CCN(CC1CCN(C2CCN(C)CC2)CC1)C(=O)c1cc(C)[nH]n1	ROC1-CUL1 inh 25.8
COc1ccccc1NCn1c(-c2ccc(OC)c(OC)c2)cc(=O)sc1=O	none
CN(C)c1cc(N/N=C/c2ccc(OCc3ccc(F)cc3)cc2)nc(N(C)C)n1	none
O=C(OCCOc1ccccc1)C(C(F)(F)F)C(F)(F)F	ROC1-CUL1 inh 85
O=C1OC(c2ccc3ccccc3c2)=N/C1=C/c1ccc(-c2cc(Cl)ccc2Cl)o1	none
COc1ccc(/C=C2\C(=O)NN(c3ccc(Br)cc3)C2=O)cc1Br	none
C=CCN1C(=O)NC(=O)/C(=C/c2ccccc2OCc2ccc(Cl)cc2Cl)C1=O	none
CCN=C1CC=CC=C(C(=O)/C=C/c2ccc(Cl)cc2Cl)C1=O	none
CC1CCCN(C(=O)COc2ccc(F)cc2)C1 (configuration not stated)	none
